# Laboratory results taken from PubChem BioAssay (NCATS).
# Results filed as inconclusive are left out. A number with no mark means an inactive call. Calls of active or inactive are those of the source. The call rests on the fitted dose curve; in most records, active means well fitted inhibition curve with a large enough effect; inconclusive means small, poorly fitted or top-dose-only effect; inactive means flat fitted curve, though single readings scatter.
# Test: P-glycoprotein substrates identified in KB-8-5-11 adenocarcinoma cell line, qHTS therapeutic library screen (AID 1346987); further: nearly all actives have a fitted effect of over 65% in size
# Settings: KB-8-5-11 (P-gp overexpressing) viability, CellTiter-Glo, 72 h; series mostly up to 44.5 µM; activity change, negative = cytotoxicity: at the top concentration
# Outline: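 Luminescence from CellTiter-Glo, read 5 min after addition, quantified survival of KB-8-5-11 (P-gp-overexpressing) cells exposed to compounds for 72 h. AC50 was derived from concentration-response curves.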
# On the % scale 0 is the no-effect control and ±100 the full control effect; potency means the concentration at half of the fitted maximal effect.
SMILES,Potency,outcome,"activity change, negative = cytotoxicity"
CS(=O)(=O)N1CCC(NC(=O)c2[nH]ncc2NC(=O)c2c(Cl)cccc2Cl)CC1,9.2 µM (active),–,–
O=C(Nc1ccc(Cl)cc1F)c1ccccc1O,7.31 µM (active),–,–
CC1=C(COC2OC(CO)C(O)C(O)C2O)C(C(CO)C(=O)O)CC1 (stereo not drawn),–,inactive,–
O=C(CCCCN1CCOCC1)Nc1ccc(-c2cccnc2)cc1,–,–,0.946%
CC(C)(O)C1CCC(C)(C2CCC3(C)C4CCC5C(C)(C(=O)OC6OC(CO)C(O)C(O)C6O)C(O)CC(O)C56CC46CCC23C)O1 (stereo not drawn),–,–,-0.552% [at 17.3 µM]
CC1(C)CC2C(C1)C(C)(O)C13CC1(COC3=O)C2O (stereo not drawn),–,–,-11.5%
CC1=CC(=O)C2C(C)(C)CCC[C@]2(C)[C@H]1CO (stereo partly drawn),–,–,4.32%
COc1cc(C2Oc3c(OC)cc(CCCO)cc3C2CO)ccc1O[C@H]1O[C@H](C)[C@@H](O)[C@H](O)[C@@H]1O (stereo partly drawn),–,–,-0.443% [at 17.3 µM]
COc1ccc(C2COc3cc(O)ccc3C2)c(O)c1 (stereo not drawn),–,–,-11.5%
O=C(c1ccc(/C=C/c2n[nH]c3ccccc23)cc1)N1CCNCC1,6.51 µM (active),–,–
NC(=O)c1cccc2cn(-c3ccc(C4CCCNC4)cc3)nc12 (stereo not drawn),–,–,-23.4%
COc1ccc(-c2cnc(-c3cccc4c3-c3ccccc3C4=O)o2)cc1,0.0893 µM (active),–,–
CC(=O)OC1C[C@]2(C)C(O)CC(C)=C[C@H](OC(=O)c3ccc(O)cc3)C2[C@]1(O)C(C)C (stereo partly drawn),–,–,5.63% [at 17.3 µM]
